Reference: PubChem BioAssay (EPA / NIEHS)
Activity calls are given as the source filed them. How the source made its calls: active means hit-call score of the fitted dose curve at least 0.9, where 1 is the maximum; inactive means score below 0.9.

Columns and labels:
[1] = target: CCAAT/enhancer-binding protein beta (Homo sapiens) (UniProt P17676); experiment: ATG_C_EBP_CIS: Attagene CIS-FACTORIAL HepG2 Assay for human CCAAT/Enhancer Binding Protein (C/EBP) beta (AID 2282927); conditions: HepG2 Attagene cis-factorial transcription factor reporter; actives raise or lower the signal
Summary of the method: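 Endogenous transcription factor activity in human liver HepG2 cells is inferred from induction of a CEBPB-linked reporter mRNA. Exposure lasts 24 h; activity is fitted in both directions relative to DMSO.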

[2] = ATG_CMV_CIS: Attagene CIS-FACTORIAL HepG2 Assay for human CMV (Internal Marker) (AID 2282928); conditions: HepG2 CMV promoter reporter, transcription factor profiling; actives raise or lower the signal;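 further: endpoint acts as a background internal control marker rather than a target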
Summary of the method: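 Readout: fluorescent reporter cDNA fragments separated by capillary electrophoresis after RT-PCR and HpaI cut. Cells: HepG2 carrying transfected cis-promoter reporter constructs, dosed 24 h. Endpoint serves as background internal-marker control, fit bidirectionally versus DMSO.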

[3] = ATG_DR4_LXR_CIS: Attagene CIS-FACTORIAL HepG2 Assay for human Liver X Receptor (LXR), DR4 submotif (AID 2282929); conditions: HepG2 Attagene DR4 cis-reporter, mRNA transcription; actives raise or lower the signal
Summary of the method: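 DR4 cis-reporter in HepG2, 24 h exposure. Detection: RT-PCR, 6-FAM labelling, CE fragment analysis. Endpoint fitted bidirectionally, DMSO = baseline.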

[4] = target: Aryl hydrocarbon receptor (Homo sapiens) (UniProt P35869); experiment: ATG_Ahr_CIS: Attagene CIS-FACTORIAL HepG2 Assay for human Aryl Hydrocarbon Receptor (Ahr) (AID 2282930); conditions: HepG2 AhR cis-factorial reporter transcription; actives raise or lower the signal
Summary of the method: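 Transient MRTU transfection of HepG2 → 24 h compound exposure → total RNA, oligo(dT) RT → PCR, 6-FAM extension, HpaI cut → CE fluorescence. DMSO = baseline; bidirectional curve fit.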

[5] = ATG_AP_1_CIS: Attagene CIS-FACTORIAL HepG2 Assay for human Activator Protein 1 (AP-1) (AID 2282931); conditions: HepG2 Attagene cis-factorial AP-1 reporter mRNA; actives raise or lower the signal
Summary of the method: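 Cis-regulated reporter units transiently expressed in HepG2 report endogenous transcription-factor activity. Signal: reporter mRNA at 24 h, via RT-PCR and fluorescent capillary electrophoresis. Endpoint derived by bidirectional fitting, DMSO as negative control.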

[6] = ATG_BRE_CIS: Attagene CIS-FACTORIAL HepG2 Assay for human Bone Morphogenetic Protein (BMP) Response Element (BRE) (AID 2282933); conditions: HepG2 BMP response element reporter, Attagene transcription factor profiling; actives raise or lower the signal
Summary of the method: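 Read-out: reporter mRNA induction quantified by RT-PCR and capillary electrophoresis after 24 h chemical exposure of transfected HepG2 cells. Endogenous factor activity on the BMP response element; gain or loss fitted against DMSO baseline.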

[7] = target: Retinoic acid receptor alpha (Homo sapiens) (UniProt P10276); experiment: ATG_DR5_RAR_CIS: Attagene CIS-FACTORIAL HepG2 Assay for human Retinoic Acid Receptor Alpha (RARE), DR5 submotif (AID 2282934); conditions: HepG2 Attagene cis-factorial RARE DR5 reporter, mRNA; actives raise or lower the signal
Summary of the method: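 Transient MRTU transfection of HepG2; 24 h compound treatment; TriZol RNA, oligo(dT) RT, PCR, FAM labelling, capillary electrophoresis. Bidirectional fit vs DMSO. Endogenous TF activity at DR5 RARE.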

[8] = target: Transcription factor E2F1 (Homo sapiens) (UniProt Q01094); experiment: ATG_E2F_CIS: Attagene CIS-FACTORIAL HepG2 Assay for human E2F Transcription Factor 1 (AID 2282935); conditions: HepG2 Attagene cis-reporter, E2F reporter RNA transcripts; actives raise or lower the signal
Summary of the method: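 Fluorescent RT-PCR products, digested with HpaI for 2 h at 37 C, are separated by capillary electrophoresis. Source RNA comes from transfected HepG2 cultures treated for 24 h.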

[9] = ATG_E_Box_CIS: Attagene CIS-FACTORIAL HepG2 Assay for human Enhancer Box (E-box) (AID 2282936); conditions: HepG2 E-box cis-reporter transcription, actives raise or lower the signal
Summary of the method: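 Fluorescent reporter fragments separated by capillary electrophoresis gave the signal; mRNA came from HepG2 cells transfected with cis-element reporters and treated 24 h. Curves fitted bidirectionally relative to DMSO controls.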

[10] = ATG_M_61_CIS: Attagene CIS-FACTORIAL HepG2 Assay for M61 Transcription Factor (Internal Marker) (AID 2282937); conditions: HepG2 Attagene CIS-FACTORIAL M61 internal marker reporter; actives raise or lower the signal
Summary of the method: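 Background-control endpoint: HepG2 cells with cis-regulated reporter constructs, 24 h exposure, reporter mRNA detected via fluorescent primer extension and capillary electrophoresis; values from bidirectional fitting with DMSO baseline.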

[11] = ATG_EGR_CIS: Attagene CIS-FACTORIAL HepG2 Assay for human Early Growth Response 1 (EGR1) (AID 2282938); conditions: HepG2 Attagene CIS-FACTORIAL EGR reporter mRNA; actives raise or lower the signal
Summary of the method: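 Endpoint derived by bidirectional fitting versus DMSO vehicle. Method: cis-promoter reporter units transfected into HepG2, 24 h dosing, RNA isolation, RT-PCR with 6-FAM primer extension and HpaI digestion, then capillary electrophoresis fluorescence detection.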

[12] = ATG_M_19_CIS: Attagene CIS-FACTORIAL HepG2 Assay for M19 Transcription Factor (Internal Marker) (AID 2282939); conditions: HepG2 Attagene CIS-FACTORIAL M19 internal marker reporter; actives raise or lower the signal
Summary of the method: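 Readout: fluorescent reporter-transcript fragments by capillary electrophoresis after RT-PCR. Human HepG2 liver cells carried transfected MRTU constructs reporting endogenous transcription-factor activity; exposure 24 h. Gain or loss of signal fitted relative to DMSO.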

[13] = ATG_Ets_CIS: Attagene CIS-FACTORIAL HepG2 Assay for human Erythroblast Transformation Specific (ETS) (AID 2282941); conditions: HepG2 ETS cis-reporter transcription, actives raise or lower the signal
Summary of the method: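 RT-PCR/capillary electrophoresis fluorescence read-out of reporter mRNA; HepG2 transient multi-reporter transfection; 24 h compound exposure; gain or loss of signal fitted bidirectionally relative to DMSO.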

[14] = ATG_FoxO_CIS: Attagene CIS-FACTORIAL HepG2 Assay for human Forkhead box O (FoxO) (AID 2282943); conditions: HepG2 Attagene cis-reporter, FoxO element, mRNA; actives raise or lower the signal
Summary of the method: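 HepG2, transient MRTU transfection (cis element, endogenous TFs). Dose 24 h. TriZol RNA → oligo(dT) RT → PCR → 6-FAM primer extension → HpaI cut → CE. Gain/loss vs DMSO.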

[15] = ATG_GATA_CIS: Attagene CIS-FACTORIAL HepG2 Assay for human GATA Binding Protein (AID 2282944); conditions: HepG2 GATA cis-element reporter, Attagene multiplex mRNA; actives raise or lower the signal
Summary of the method: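 Read-out: fluorescent reporter mRNA fragments resolved by capillary electrophoresis after RT-PCR. Human liver HepG2 cells carried transiently transfected cis-regulated reporter constructs; chemicals incubated 24 h; gain or loss of signal fitted relative to DMSO.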

[16] = ATG_GLI_CIS: Attagene CIS-FACTORIAL HepG2 Assay for human Zinc Finger Protein GLI1 (AID 2282945); conditions: HepG2, Attagene cis-factorial reporter mRNA, GLI element; actives raise or lower the signal
Summary of the method: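 Bidirectional curve fits relative to DMSO, using reporter mRNA levels from RT-PCR plus capillary electrophoresis. Cells were HepG2 transiently carrying cis-regulated reporter constructs, harvested 24 h after dosing.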

[17] = ATG_AP_2_CIS: Attagene CIS-FACTORIAL HepG2 Assay for human Activator Protein 2 (AP-2) (AID 2282932); conditions: HepG2 AP-2 cis-reporter, Attagene transcription factor profiling; actives raise or lower the signal
Summary of the method: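 Transiently transfected HepG2 cells are exposed to chemical for 24 h. Reporter transcripts are then measured as fluorescence following RT-PCR and capillary separation, and gain- or loss-of-signal is fitted relative to DMSO.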

[18] = target: Hepatocyte nuclear factor 3-beta (Homo sapiens) (UniProt Q9Y261); experiment: ATG_FoxA2_CIS: Attagene CIS-FACTORIAL HepG2 Assay for human Forkhead box A2 (FOXA2) (AID 2282942); conditions: HepG2 cis-reporter transcription factor activity, 24 h; actives raise or lower the signal
Summary of the method: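 Measured: reporter mRNA induction or loss in HepG2 transiently carrying multiple cis-regulated reporter units, 24 h after dosing. Quantified by RT-PCR plus capillary electrophoresis, normalised to DMSO.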

Chain of Transcription factor E2F1 (Homo sapiens) (Q01094 whole entry, looked up): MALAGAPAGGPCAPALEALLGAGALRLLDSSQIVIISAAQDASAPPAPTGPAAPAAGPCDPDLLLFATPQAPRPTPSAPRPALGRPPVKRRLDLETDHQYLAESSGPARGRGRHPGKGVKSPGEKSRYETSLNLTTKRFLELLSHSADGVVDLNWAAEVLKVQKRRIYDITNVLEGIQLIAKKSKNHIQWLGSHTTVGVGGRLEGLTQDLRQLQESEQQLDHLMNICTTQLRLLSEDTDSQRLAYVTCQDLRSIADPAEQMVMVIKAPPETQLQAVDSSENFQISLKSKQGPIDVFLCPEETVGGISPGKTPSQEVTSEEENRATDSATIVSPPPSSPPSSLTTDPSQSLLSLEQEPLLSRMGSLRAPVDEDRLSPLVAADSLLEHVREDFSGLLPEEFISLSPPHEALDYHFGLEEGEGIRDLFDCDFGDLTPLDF
Chain of Retinoic acid receptor alpha (Homo sapiens) (P10276 whole entry, looked up): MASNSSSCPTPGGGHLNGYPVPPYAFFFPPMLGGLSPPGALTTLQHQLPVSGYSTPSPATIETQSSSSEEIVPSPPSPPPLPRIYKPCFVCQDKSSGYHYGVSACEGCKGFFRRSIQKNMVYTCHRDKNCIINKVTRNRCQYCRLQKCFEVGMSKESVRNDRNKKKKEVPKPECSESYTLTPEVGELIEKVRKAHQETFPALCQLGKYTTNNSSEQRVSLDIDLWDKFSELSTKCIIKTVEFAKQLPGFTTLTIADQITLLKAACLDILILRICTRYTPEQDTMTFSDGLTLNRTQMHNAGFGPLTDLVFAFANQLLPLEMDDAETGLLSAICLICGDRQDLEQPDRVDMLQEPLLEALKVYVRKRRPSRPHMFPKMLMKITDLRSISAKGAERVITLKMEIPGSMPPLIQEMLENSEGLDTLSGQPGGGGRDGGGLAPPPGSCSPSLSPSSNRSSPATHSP
Chain of Hepatocyte nuclear factor 3-beta (Homo sapiens) (Q9Y261 whole entry, looked up): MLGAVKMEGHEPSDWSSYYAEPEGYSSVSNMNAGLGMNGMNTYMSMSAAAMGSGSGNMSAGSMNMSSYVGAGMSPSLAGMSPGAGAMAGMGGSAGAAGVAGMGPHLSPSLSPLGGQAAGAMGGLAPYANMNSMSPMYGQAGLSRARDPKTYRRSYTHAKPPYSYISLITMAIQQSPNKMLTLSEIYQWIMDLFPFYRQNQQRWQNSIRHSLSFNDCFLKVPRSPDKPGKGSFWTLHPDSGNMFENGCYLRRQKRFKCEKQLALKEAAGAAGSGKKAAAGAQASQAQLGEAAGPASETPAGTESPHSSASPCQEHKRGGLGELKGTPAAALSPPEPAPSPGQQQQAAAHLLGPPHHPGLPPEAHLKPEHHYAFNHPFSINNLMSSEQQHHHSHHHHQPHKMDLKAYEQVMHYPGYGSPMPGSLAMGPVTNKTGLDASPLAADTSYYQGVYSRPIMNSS
Chain of Aryl hydrocarbon receptor (Homo sapiens) (P35869 whole entry, looked up): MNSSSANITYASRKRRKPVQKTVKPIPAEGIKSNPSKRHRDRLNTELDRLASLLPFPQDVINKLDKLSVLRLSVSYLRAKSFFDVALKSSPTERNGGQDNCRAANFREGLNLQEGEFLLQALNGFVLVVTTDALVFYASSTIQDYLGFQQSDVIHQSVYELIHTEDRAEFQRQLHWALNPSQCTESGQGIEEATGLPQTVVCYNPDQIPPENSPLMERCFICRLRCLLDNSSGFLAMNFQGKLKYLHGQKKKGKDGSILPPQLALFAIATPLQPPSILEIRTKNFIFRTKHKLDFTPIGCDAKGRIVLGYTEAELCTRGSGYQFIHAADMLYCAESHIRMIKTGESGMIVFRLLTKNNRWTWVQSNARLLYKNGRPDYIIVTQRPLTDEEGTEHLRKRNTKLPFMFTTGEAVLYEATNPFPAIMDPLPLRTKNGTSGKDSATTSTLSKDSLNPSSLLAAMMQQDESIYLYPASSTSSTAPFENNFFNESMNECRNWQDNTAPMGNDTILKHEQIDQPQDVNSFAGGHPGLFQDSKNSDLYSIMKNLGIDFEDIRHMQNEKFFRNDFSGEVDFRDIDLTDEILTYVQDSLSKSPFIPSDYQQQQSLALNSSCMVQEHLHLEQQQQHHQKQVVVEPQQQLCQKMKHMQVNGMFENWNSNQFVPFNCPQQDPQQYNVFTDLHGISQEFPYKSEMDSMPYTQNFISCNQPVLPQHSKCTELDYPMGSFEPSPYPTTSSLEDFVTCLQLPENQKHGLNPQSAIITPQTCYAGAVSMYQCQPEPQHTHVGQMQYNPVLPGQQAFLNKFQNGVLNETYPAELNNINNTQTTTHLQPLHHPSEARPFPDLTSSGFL
Chain of CCAAT/enhancer-binding protein beta (Homo sapiens) (P17676 whole entry, looked up): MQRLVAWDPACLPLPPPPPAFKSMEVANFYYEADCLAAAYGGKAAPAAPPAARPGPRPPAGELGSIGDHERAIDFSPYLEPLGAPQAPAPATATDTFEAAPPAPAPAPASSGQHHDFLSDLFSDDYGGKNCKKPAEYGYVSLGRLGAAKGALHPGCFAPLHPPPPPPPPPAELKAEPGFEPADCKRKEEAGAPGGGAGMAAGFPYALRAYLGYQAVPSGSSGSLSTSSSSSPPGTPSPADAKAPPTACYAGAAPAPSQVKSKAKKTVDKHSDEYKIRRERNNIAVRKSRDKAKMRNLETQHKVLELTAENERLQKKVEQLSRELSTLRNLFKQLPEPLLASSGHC

Compound	outcome [1]	outcome [2]	outcome [3]	outcome [4]	outcome [5]	outcome [6]	outcome [7]	outcome [8]	outcome [9]	outcome [10]	outcome [11]	outcome [12]	outcome [13]	outcome [14]	outcome [15]	outcome [16]	outcome [17]	outcome [18]	AC50 [4]	AC50 [5]
CC(C)=CCCC(C)CCOC=O (stereo not given)	inactive	inactive	inactive	inactive	inactive	inactive	inactive	inactive	inactive	inactive	inactive	inactive	inactive	inactive	inactive	inactive				
C=C(CC(=O)O)C(=O)O	inactive	inactive	inactive	inactive	inactive	inactive	inactive	inactive	inactive	inactive	inactive		inactive	inactive	inactive	inactive	inactive	inactive		
CCCOCCO	inactive	inactive	inactive	inactive	inactive	inactive	inactive	inactive	inactive	inactive	inactive		inactive	inactive	inactive	inactive		inactive		
C=C(C)[C@H]1CC=C(C)C(=O)C1		inactive	inactive		inactive	inactive		inactive	inactive	inactive	inactive	inactive	inactive	inactive	inactive	inactive	inactive	inactive		
[Cl][Au]([Cl])[Cl]	inactive	inactive	inactive			inactive	inactive	inactive	inactive	inactive	inactive	inactive	inactive	inactive		inactive	inactive	inactive	39.8 µM (active)	72.6 µM (active)
CC(C)C(OC(=O)c1ccccc1)C(C)(C)COC(=O)c1ccccc1 (stereo not given)	inactive	inactive	inactive	inactive	inactive	inactive	inactive	inactive	inactive	inactive	inactive		inactive	inactive	inactive	inactive		inactive		
CCCCCCCCCCCCS(=O)(=O)Cl	inactive	inactive	inactive	inactive	inactive	inactive	inactive	inactive	inactive	inactive	inactive	inactive	inactive	inactive	inactive	inactive	inactive			
CC1(C)C(=O)N(Cl)C(=O)N1Br		inactive	inactive		inactive		inactive	inactive	inactive	inactive	inactive	inactive	inactive	inactive	inactive	inactive	inactive			
CC(C)=CCCC(C)CC(=O)O (stereo not given)		inactive	inactive		inactive	inactive	inactive	inactive	inactive	inactive	inactive	inactive	inactive	inactive	inactive	inactive	inactive			
CCCCOCC	inactive	inactive	inactive	inactive	inactive	inactive	inactive		inactive	inactive	inactive	inactive	inactive	inactive	inactive	inactive	inactive	inactive		
